Settings in all cases: mRNA level, 48 h; actives raise or lower the signal
Read-out in experiment [1]: Glutamate-cysteine ligase catalytic (GCLC), GCLC (gene 2729)
Briefly: LTEA_HepaRG_GCLC: Life Technologies and Expression Analysis (LTEA) Assay for Glutamate-cysteine ligase catalytic (GCLC) using HepaRG (AID 2283498). The method in brief:
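HepaRG, 48 h exposure, 8-pt half-log series from 100 uM, 0.5% DMSO vehicle; TaqMan qRT-PCR for GCLC mRNA, housekeeping-normalized; bidirectional curve fit vs DMSO baseline.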

Read-out in experiment [2]: growth arrest and DNA damage 45 (GADD45G), GADD45G (gene 10912)
Briefly: LTEA_HepaRG_GADD45G: Life Technologies and Expression Analysis (LTEA) Assay for growth arrest and DNA damage 45 (GADD45G) using HepaRG (AID 2283499). The method in brief: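 Differentiated human HepaRG cells, 48 h post-plating, exposed 48 h in serum-free induction medium to 8 half-log concentrations (top 100 uM, 0.5% DMSO) in duplicate. GADD45G mRNA measured by Fluidigm TaqMan qRT-PCR, normalized to ACTB, GAPDH, POLR2A; bidirectional fit versus DMSO.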

Read-out in experiment [3]: Glutamate-cysteine ligase regulatory (GCLM), GCLM (gene 2730)
Nature of the experiment: LTEA_HepaRG_GCLM: Life Technologies and Expression Analysis (LTEA) Assay for Glutamate-cysteine ligase regulatory (GCLM) using HepaRG (AID 2283500). The method in brief: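 Endpoint is GCLM transcript level by qRT-PCR, normalized to three housekeeping genes, after 48 h chemical exposure of human HepaRG cells (0.5% DMSO vehicle, top 100 uM, half-log dilutions). Fitting was bidirectional relative to DMSO.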

Read-out in experiment [4]: Glutathione S-transferase M3 (GSTM3), GSTM3 (gene 2947)
Briefly: LTEA_HepaRG_GSTM3: Life Technologies and Expression Analysis (LTEA) Assay for Glutathione S-transferase M3 (GSTM3) using HepaRG (AID 2283501). The method in brief:
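Differentiated human HepaRG cells were exposed in duplicate for 48 h in serum-free induction medium, 8 points from 100 uM top in half-log steps, 0.5% DMSO. GSTM3 mRNA was measured by TaqMan qRT-PCR, normalized to ACTB, GAPDH and POLR2A; bidirectional fit versus DMSO.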

Read-out in experiment [5]: Heat shock 70 kDa protein 1 (HSPA1A), gene 3303
Nature of the experiment: LTEA_HepaRG_HSPA1A: Life Technologies and Expression Analysis (LTEA) Assay for Heat shock 70 kDa protein 1 (HSPA1A) using HepaRG (AID 2283502). The method in brief:
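Cells were plated and cultured for 48 h, then switched to serum-free induction medium. Chemicals were added at eight half-log concentrations up to 100 uM for 48 h. RNA was then isolated and HSPA1A measured by qRT-PCR with bidirectional curve fitting against DMSO.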

Read-out in experiment [6]: Hypoxia-inducible factor 1-alpha (Homo sapiens) (UniProt Q16665)
Nature of the experiment: LTEA_HepaRG_HIF1A: Life Technologies and Expression Analysis (LTEA) Assay for Hypoxia-inducible factor 1 (HIF1A) Trancription factor using HepaRG (AID 2283503). The method in brief:
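HIF1A transcript level read by qRT-PCR (ACTB, GAPDH, POLR2A normalization) after 48 h chemical exposure of HepaRG cultures. Eight half-log concentrations, top 100 uM, 0.5% DMSO vehicle, duplicates; bidirectional curve fit against DMSO baseline.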

Read-out in experiment [7]: 3-Hydroxy-3-Methylglutaryl-CoA Synthase 2 (HMGCS2), HMGCS2 (gene 3158)
Nature of the experiment: LTEA_HepaRG_HMGCS2: Life Technologies and Expression Analysis (LTEA) Assay for 3-Hydroxy-3-Methylglutaryl-CoA Synthase 2 (HMGCS2) using HepaRG (AID 2283504). In a few lines: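 Human HepaRG cells in serum-free induction medium were exposed in duplicate for 48 h to 8-point half-log series from 100 uM top in 0.5% DMSO. HMGCS2 mRNA measured by TaqMan qRT-PCR, normalised to ACTB, GAPDH, POLR2A; bidirectional fit versus DMSO.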

Read-out in the next experiment: HGF (gene 3082)
Briefly: LTEA_HepaRG_HGF: Life Technologies and Expression Analysis (LTEA) Assay for Hepatocyte Growth Facto (HGF) using HepaRG (AID 2283505). The method in brief:
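Differentiated HepaRG cells in serum-free induction medium exposed 48 h in duplicate, 8 half-log concentrations from 100 uM in 0.5% DMSO. HGF mRNA by qRT-PCR, normalised to ACTB, GAPDH, POLR2A; bidirectional fitting.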

Read-out in experiment [8]: Insulin Like Growth Factor 1 (IGF1), IGF1 (gene 3479)
Briefly: LTEA_HepaRG_IGF1: Life Technologies and Expression Analysis (LTEA) Assay for Insulin Like Growth Factor 1 (IGF1) using HepaRG (AID 2283506). In a few lines:
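Cells are thawed, plated and cultured 48 h, then exposed in duplicate to chemical (highest 100 uM, half-log steps, 0.5% DMSO) for another 48 h. Total RNA is analysed by Fluidigm qRT-PCR for IGF1 expression relative to vehicle.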

Read-out in experiment [9]: Intercellular Adhesion Molecule 1 (ICAM1), ICAM1 (gene 3383)
Briefly: LTEA_HepaRG_ICAM1: Life Technologies and Expression Analysis (LTEA) Assay for Intercellular Adhesion Molecule 1 (ICAM1) using HepaRG (AID 2283507). In a few lines:
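Differentiated human HepaRG cells in serum-free induction medium exposed 48 h in duplicate to 8 half-log concentrations (top 100 uM, 0.5% DMSO). ICAM1 mRNA quantified by TaqMan qRT-PCR, normalized to ACTB, GAPDH and POLR2A; bidirectional fitting versus DMSO.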

Read-out in experiment [10]: Insulin-like growth factor-binding protein 1 (IGFBP1), IGFBP1 (gene 3484)
Briefly: LTEA_HepaRG_IGFBP1: Life Technologies and Expression Analysis (LTEA) Assay for Insulin-like growth factor-binding protein 1 (IGFBP1) using HepaRG (AID 2283508). In a few lines: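 HepaRG cells, plated 48 h then switched to serum-free induction medium, exposed in duplicate for 48 h to 8-point half-log series from 100 uM in 0.5% DMSO. mRNA measured by qRT-PCR, normalized to ACTB/GAPDH/POLR2A; bidirectional fit versus DMSO.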

Read-out in experiment [11]: Interleukin 6 (IL6), IL6 (gene 3569)
Nature of the experiment: LTEA_HepaRG_IL6: Life Technologies and Expression Analysis (LTEA) Assay for Interleukin 6 (IL6) using HepaRG (AID 2283509). In a few lines: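 qRT-PCR read-out of IL6 transcript, normalized to three housekeeping genes, after 48 h chemical exposure of HepaRG cells; 8-point half-log series, top 100 uM, 0.5% DMSO vehicle. Bidirectional curve fitting against DMSO baseline.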

Read-out in experiment [12]: Interleukin 6 Receptor (IL6R), IL6R (gene 3570)
Nature of the experiment: LTEA_HepaRG_IL6R: Life Technologies and Expression Analysis (LTEA) Assay for Interleukin 6 Receptor (IL6R) using HepaRG (AID 2283510). The method in brief: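 Cells were thawed, plated and cultured 48 h, then medium was changed to serum-free induction medium. Chemicals were added in duplicate (100 uM top, half-log steps, 0.5% DMSO) for 48 h. Lysates were analyzed by qRT-PCR for IL6R expression.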

Read-out in experiment [13]: Potassium channel subfamily K member 1 (KCNK1), KCNK1 (gene 3775)
Nature of the experiment: LTEA_HepaRG_KCNK1: Life Technologies and Expression Analysis (LTEA) Assay for Potassium channel subfamily K member 1 (KCNK1) using HepaRG (AID 2283511). The method in brief:
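HepaRG, 48 h exposure, 8-pt half-log series top 100 uM, 0.5% DMSO vehicle, duplicates. Readout: KCNK1 transcript by qRT-PCR (Fluidigm array), housekeeping-normalized; bidirectional curve fit relative to DMSO baseline.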

Read-out in experiment [14]: Keratin 19 (KRT19), KRT19 (gene 3880)
Nature of the experiment: LTEA_HepaRG_KRT19: Life Technologies and Expression Analysis (LTEA) Assay for Keratin 19 (KRT19) using HepaRG (AID 2283512). The method in brief:
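Differentiated HepaRG cells in serum-free induction medium, exposed 48 h in duplicate to 8 half-log concentrations up to 100 uM in 0.5% DMSO. KRT19 mRNA by qRT-PCR, normalized to ACTB, GAPDH, POLR2A; bidirectional fit vs DMSO.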

Read-out in experiment [15]: JUN Transcription Factor, JUN (gene 3725)
Briefly: LTEA_HepaRG_JUN: Life Technologies and Expression Analysis (LTEA) Assay for JUN Transcription Factor using HepaRG (AID 2283513). The method in brief:
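Read-out is JUN transcript level by TaqMan qRT-PCR, normalized to ACTB, GAPDH and POLR2A, after 48 h chemical treatment of HepaRG cells. Concentration-response spanned eight half-log points up to 100 uM in 0.5% DMSO.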

Read-out in experiment [16]: Lipase C (LIPC), LIPC (gene 3990)
Nature of the experiment: LTEA_HepaRG_LIPC: Life Technologies and Expression Analysis (LTEA) Assay for Lipase C (LIPC) using HepaRG (AID 2283514). In a few lines:
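HepaRG, 48 h exposure, 8-pt half-log series from 100 uM in 0.5% DMSO, duplicates. Readout: LIPC mRNA by Fluidigm qRT-PCR, housekeeping-normalized (ACTB/GAPDH/POLR2A). Gain or loss fitted bidirectionally against DMSO baseline.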

Read-out in experiment [17]: Lipoprotein lipase (LPL), LPL (gene 4023)
Nature of the experiment: LTEA_HepaRG_LPL: Life Technologies and Expression Analysis (LTEA) Assay for Lipoprotein lipase (LPL) using HepaRG (AID 2283515). The method in brief: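 HepaRG, 48 h exposure, 8-pt half-log dilutions from 100 uM, 0.5% DMSO vehicle, duplicates; qRT-PCR (Fluidigm array) of LPL mRNA vs housekeeping genes; bidirectional curve fit relative to DMSO baseline.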

Read-out in experiment [18]: MicroRNA 122 (MIR122), gene 406906
Briefly: LTEA_HepaRG_MIR122: Life Technologies and Expression Analysis (LTEA) Assay for MicroRNA 122 (MIR122) using HepaRG (AID 2283516). Note: the transcript read is the microRNA miR-122. The method in brief:
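Human liver HepaRG cultures receive test chemicals for 48 h at eight half-log concentrations from 100 uM. Expression is quantified by qRT-PCR with ACTB/GAPDH/POLR2A normalization and fitted bidirectionally against 0.5% DMSO.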

Read-out in experiment [19]: matrix metalloproteinase-10 (MMP10), MMP10 (gene 4319)
Briefly: LTEA_HepaRG_MMP10: Life Technologies and Expression Analysis (LTEA) Assay for matrix metalloproteinase-10 (MMP10) using HepaRG (AID 2283517). The method in brief:
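Transcript levels come from Fluidigm qRT-PCR normalized to three housekeeping genes, with curves fitted bidirectionally against 0.5% DMSO. Human HepaRG cells were dosed for 48 hours at concentrations up to 100 uM.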

Each structure is given as a SMILES string. The source made the active and inactive calls. Rule for the calls: active = hit-call score of the fitted dose curve at least 0.9, where 1 is the maximum; inactive = score below 0.9.

Hypoxia-inducible factor 1-alpha (Homo sapiens), sequence (Q16665 whole entry, looked up): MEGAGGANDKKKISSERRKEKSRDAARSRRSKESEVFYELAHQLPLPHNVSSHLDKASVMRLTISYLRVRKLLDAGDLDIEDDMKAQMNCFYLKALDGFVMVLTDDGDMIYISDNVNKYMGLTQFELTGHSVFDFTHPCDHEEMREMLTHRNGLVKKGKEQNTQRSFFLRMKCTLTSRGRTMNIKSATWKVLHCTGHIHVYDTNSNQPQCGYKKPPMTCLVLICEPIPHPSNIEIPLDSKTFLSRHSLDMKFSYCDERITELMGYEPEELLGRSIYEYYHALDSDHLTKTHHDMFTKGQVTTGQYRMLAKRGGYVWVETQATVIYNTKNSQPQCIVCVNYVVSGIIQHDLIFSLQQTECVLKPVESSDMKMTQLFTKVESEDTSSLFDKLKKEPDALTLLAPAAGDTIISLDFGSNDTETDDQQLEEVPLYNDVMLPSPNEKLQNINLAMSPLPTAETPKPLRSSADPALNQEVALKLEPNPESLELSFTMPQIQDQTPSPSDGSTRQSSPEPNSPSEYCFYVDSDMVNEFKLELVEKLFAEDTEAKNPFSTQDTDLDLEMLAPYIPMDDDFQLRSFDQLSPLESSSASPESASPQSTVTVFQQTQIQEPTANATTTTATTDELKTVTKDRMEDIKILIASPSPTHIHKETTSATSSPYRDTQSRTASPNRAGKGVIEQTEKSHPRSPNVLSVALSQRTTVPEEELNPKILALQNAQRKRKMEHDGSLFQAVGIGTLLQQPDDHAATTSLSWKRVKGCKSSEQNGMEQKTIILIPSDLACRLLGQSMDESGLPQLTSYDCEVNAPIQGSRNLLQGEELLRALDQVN

As for `CCc1cc(C2=C(C(=O)O)N(c3ccccc3C(F)(F)F)S(=O)(=O)c3ccccc32)cc2c1OCO2`, the result (in experiment [1]; in experiment [2]; in [4]; in [5]; in [6]; with HGF (gene 3082)) was inactive. Besides, the compound was classed as inactive in experiment [8], in [12], in experiment [15], in experiment [18] and in [19]. The AC50 in experiment [3] was 68.2 µM (active); in [7], 81.4 µM (active); in experiment [9], 50 µM (active); in experiment [10], 75.4 µM (active); in experiment [11], 78.5 µM (active); in experiment [13], 73.3 µM (active). Also, the results for the AC50 in [14], in [16] and in experiment [17] were 9.92 µM (active), 80.1 µM (active) and 74.3 µM (active), respectively.
Take `O=C1CCCCC1`: the compound was called inactive in experiment [1], in [2], in experiment [3], in experiment [4], in experiment [5] and in experiment [6]. Further, the result (in experiment [7]; in the experiment with HGF (gene 3082); in experiment [8]; in [9]; in experiment [10]; in experiment [11]) was inactive. The call in [12], in [13], in [14], in experiment [15], in [16] and in experiment [17] was inactive. For the same compound, the call in experiment [18] was inactive.
Take `COC(=O)CCCC(=O)OC`: the compound was called inactive in experiment [1], in [2], in [3], in experiment [4], in [5] and in experiment [6]. In addition, the result (in experiment [7]; with HGF (gene 3082); in experiment [8]; in [9]; in experiment [11]; in experiment [12]) was inactive. The call in experiment [13], in experiment [14], in experiment [15], in experiment [16], in experiment [17] and in [18] was inactive. Further, in [19], the compound was called inactive.
